Shown is part of a subset that was picked to be rich in hits.
nsP2pro primary: blocks chikungunya virus nsP2 protease peptide cleavage; Q8JUX6; FRET peptide cleavage, nsP2pro, fluorescence 1 h; Potency, µM (series often up to 24.9 µM), for the others: top-dose activity change, negative = inhibition, hits mostly inhibitors; 31,000 compounds, 1.1% hits; also: nearly all actives have a fitted effect of over 60% in size
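FRET cleavage of 2.5 uM peptide 2 by 150 nM CHIKV protease domain at pH 8.0 (Tris, Tween 20). Compounds at 7 concentrations (up to 25 uM) preincubated 15 min. Fluorescence read after 1 h at room temperature.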
CHIKV nsP2 cell: inhibits CHIKV nsP2 protease in cells. Potency, µM (doses to about 51.1 µM), inactives show at the highest dose activity change, negative = inhibition, actives largely listed as inhibitors. cell-based CHIKV nsP2 protease reporter assay. shares compounds with nsP2pro primary. 450 compounds, 10% hits. AID 1964100; also: nearly all actives have a fitted effect of over 70% in size
CHIKV NSP2 FL: inhibits full-length CHIKV NSP2 enzyme; Potency, µM (doses to about 50.7 µM), inactives show at the highest dose activity change, negative = inhibition, actives largely listed as inhibitors; AID 1964101; 410 compounds, 39% hits; shares compounds with nsP2pro primary; Full-length CHIKV NSP2 protease enzymatic counterscreen; also: nearly all actives have a fitted effect of over 65% in size
Furin counter: selectivity counter-screen for CHIKV nsP2 protease inhibitors: human furin; 410 compounds, 6% hits; shares compounds with nsP2pro primary; Recombinant human furin enzymatic counterscreen, fluorogenic substrate; Potency, µM (doses to about 50.6 µM), for the others: at the highest dose activity change, negative = inhibition, usual class: inhibitors
NS23 peptide cs: nsP2pro inhibition on native NS2/3 peptide substrate. shares compounds with nsP2pro primary. 410 compounds, 34% hits. Potency, µM (titrated, usually from 51 µM), for inactives: top-dose activity change, negative = inhibition, actives largely listed as inhibitors. AID 1964103. Purified CHIKV nsP2 protease, endogenous NS2/3 peptide cleavage; also: nearly all actives have a fitted effect of over 55% in size
Papain counter: papain protease inhibition, counterscreen for nsP2pro inhibitors; purified papain protease activity, enzymatic inhibition; 410 compounds, 5% hits; shares compounds with nsP2pro primary; Potency, µM (highest dose often 51 µM), without a hit: top-dose activity change, negative = inhibition, usual class: inhibitors
Target sequence (P00784 whole entry, looked up): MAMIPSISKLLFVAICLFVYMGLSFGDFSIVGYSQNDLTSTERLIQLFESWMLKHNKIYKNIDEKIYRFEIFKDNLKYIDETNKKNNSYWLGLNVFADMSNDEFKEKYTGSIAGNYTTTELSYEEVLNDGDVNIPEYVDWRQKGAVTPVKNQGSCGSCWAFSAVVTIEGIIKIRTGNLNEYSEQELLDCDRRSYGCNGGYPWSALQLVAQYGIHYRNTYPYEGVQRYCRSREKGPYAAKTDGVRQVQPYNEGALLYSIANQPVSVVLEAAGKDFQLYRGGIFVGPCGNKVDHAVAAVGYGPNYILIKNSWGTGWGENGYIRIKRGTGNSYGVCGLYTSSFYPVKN
nsP2pro confirm: confirmation of CHIKV nsP2 protease inhibitors | shares compounds with nsP2pro primary | CHIKV nsP2 protease enzymatic activity, qHTS | Potency, µM (doses to about 25.5 µM), for inactives: at the top dose activity change, negative = inhibition, usual class: inhibitors | 410 compounds, 43% hits | AID 1964105; also: nearly all actives have a fitted effect of over 75% in size
HCV NS3 4A cs: inhibits HCV NS3/4A protease in an nsP2pro selectivity counterscreen. shares compounds with nsP2pro primary. HCV NS3/4A protease biochemical counterscreen. Potency, µM (highest dose often 50.9 µM), actives largely listed as inhibitors. 410 compounds, 20% hits. AID 1964106; also: nearly all actives have a fitted effect of over 55% in size
Starred values were filed as active, the others as inactive; i = inactive; ? = inconclusive; [ ] = dose if it differs, or a comment. Calls follow the shape of the full dose curve. % is scaled to controls: 0 for no effect and ±100 for the full control effect; potency is read from the fitted curve at half-maximal effect.

SMILES	nsP2pro primary	others
COc1ccc(C(=O)NCc2cc(C(C)C)no2)cc1OC1CCN(C)CC1	-10%
COC1CC(OC2CCC3(C)C(=CCC4C3CCC3(C)C(C(C)OC5OC(COC6OC(CO)C(O)C(O)C6O)C(O)C(O)C5O)CCC43O)C2)OC(C)C1OC1OC(C)C(O)C(OC)C1O (stereo unspecified)	17%[5.1 µM]
O=C1C(=Cc2cccnc2)C(=O)c2ccccc21	?	CHIKV nsP2 cell=-11%;CHIKV NSP2 FL=?;Furin counter=-10%;NS23 peptide cs=18µM*;Papain counter=-7%;nsP2pro confirm=5µM*;HCV NS3 4A cs=?
CC(C)(C)OC(=O)N1CCN(c2ccc(OCc3ccc(-c4ccc(C#N)cc4)o3)cc2)CC1	-19%
C[C@]1(CO)[C@H]2Cc3sc(NC(=O)c4ccc(F)cc4)nc3[C@@H](CC(=O)NCc3ccccc3)[C@]2(C)CC[C@H]1O	i
O=C(Nc1ccc2[nH]c(=O)oc2c1)C(=O)N1CCC(Cc2ccc(F)cc2)CC1	-5%
O=C(NC1CC1)c1ccc2nnc(C3CCCC3)n2c1	i
CCN(CCn1cccn1)Cc1ccccc1OCC(O)CN1CCCCC1 (stereo unspecified)	-4%
CC(C)(C)N(C[C@@H](O)[C@H](Cc1ccccc1)NC(=O)O[C@H]1CO[C@H]2OCC[C@H]21)[S+](=O)([O-])c1ccc(N)cc1	-1%
O=C1CCCC2=C1C(c1ccccc1Cl)N=C(c1ccccn1)N2 (stereo unspecified)	-6%
COc1ccc(NC(=O)C2=C(C)Nc3ncnn3C2c2ccc(C)o2)cc1 (stereo unspecified)	-14%
CC1=C(c2ccc(NC(=O)c3c(F)cccc3F)cc2)CN(c2nccs2)CC1	-8%
Cc1cc(NS(=O)(=O)c2ccc(NC(=O)Cc3cccc4ccccc34)cc2)no1	i
CCN(CC)C(=O)[C@@H]1CCC[C@@H](NC(C)=O)CN(C)C(=O)C1	-7%[39.2 µM]
COC(=O)CC(O)C1OC(c2ccccc2)C(O)C1O (stereo unspecified)	39%
COc1ccc2c(c1)O[C@H](O[C@@H]1O[C@H](CO)[C@@H](O)[C@H](O)[C@H]1O)C(=O)N2	-9%
CCN(c1ccccc1)S(=O)(=O)c1ccc(NC(=O)c2nc(S(C)(=O)=O)ncc2Cl)cc1	?	CHIKV nsP2 cell=2.6µM*;CHIKV NSP2 FL=4.1µM*;Furin counter=-6%;NS23 peptide cs=5.8µM*;Papain counter=-15%;nsP2pro confirm=4.5µM*;HCV NS3 4A cs=i
O=[N+]([O-])c1cc(Cl)ccc1S(=O)(=O)N1CCN(Cc2ccccc2)CC1	-7%
COc1ccccc1OC1(C(=O)O)CCN(Cc2cccnc2)CC1	1%
